# Compound activity as filed in PubChem.
# IL1B secr inh – blocks inflammasome-driven IL-1 beta release; THP-1 LPS/ATP IL-1B secretion, AlphaLISA, 16 h; stronger effect = lower value; AID 743279; 360,000 tested, 4.7% active; activity change, % at 57.5 µM; in the data active means activity change below about -50%; inconclusive means mostly about -30% to -49%
#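 Secreted IL-1B measured by AlphaLISA bead assay after 16 h compound exposure of THP-1 cells; compounds (final up to 57.5 uM) added 1 h before LPS (250 ng/mL) and ATP (1.25 mM) stimulation; lower signal means less secretion.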
# Six1-Eya2 blk – blocks human Six1 binding to Eya2; Q15475+O00167; AlphaScreen GST-Six1/His-Eya2 binding, biochemical; stronger effect = lower value; activity change, % (test concentration not listed); 360,000 tested, 0.56% active; in the data active means activity change below about -65%; inconclusive means mostly about -30% to -63%
#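 GST-Six1 + His-Eya2 (5X stock: 250/500 nM); Tris pH 8.0, 300 mM NaCl, 0.05% BSA, 0.02% Tween 20; GSH donor/Ni acceptor beads; 1 h 37 °C dark; AlphaScreen readout.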
# TDP1 inh – blocks human tyrosyl-DNA phosphodiesterase 1; Q9NUW8; recombinant TDP1, AlphaScreen DNA substrate cleavage; Potency, µM (top dose mostly 130 µM), for inactives: at the top dose activity change, negative = inhibition, actives largely listed as inhibitors; 350,000 tested, 0.28% active; further: potency means the concentration at half of the fitted maximal effect; nearly all actives have a fitted effect of over 40% in size
# Target sequence (Q9NUW8 whole entry, looked up): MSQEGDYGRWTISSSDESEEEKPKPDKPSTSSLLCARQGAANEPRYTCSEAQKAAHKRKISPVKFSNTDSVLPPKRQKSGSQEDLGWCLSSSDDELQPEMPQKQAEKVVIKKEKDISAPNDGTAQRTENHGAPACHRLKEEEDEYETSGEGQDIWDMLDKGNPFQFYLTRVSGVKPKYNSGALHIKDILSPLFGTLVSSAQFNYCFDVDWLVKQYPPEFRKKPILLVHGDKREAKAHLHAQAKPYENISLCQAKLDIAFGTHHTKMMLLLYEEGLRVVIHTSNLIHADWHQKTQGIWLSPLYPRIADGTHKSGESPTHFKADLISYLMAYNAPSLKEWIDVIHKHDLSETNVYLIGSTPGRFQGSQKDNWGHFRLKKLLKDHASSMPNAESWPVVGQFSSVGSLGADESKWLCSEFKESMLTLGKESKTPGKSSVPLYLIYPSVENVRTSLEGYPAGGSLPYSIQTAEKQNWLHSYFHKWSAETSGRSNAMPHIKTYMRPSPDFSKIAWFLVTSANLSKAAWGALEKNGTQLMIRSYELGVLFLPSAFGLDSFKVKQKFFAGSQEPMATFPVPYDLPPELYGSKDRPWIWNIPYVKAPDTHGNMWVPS
#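 Enzyme-compound mixtures sat 15 min at room temperature, followed by a 5 min reaction with 15 nM final substrate and 10 min with AlphaScreen beads. Recombinant human Tdp1 was used at 1 nM final.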
# TDP1 cell CPT – DT40-hTDP1 cell growth loss with CPT. chicken DT40 Tdp1-/-;hTDP1 cells + 20 nM CPT, ATP luminescence, 48 h. Potency, µM (titrated, usually from 46.2 µM), without a hit: top-dose activity change, negative = growth inhibition, most hits filed as inhibitors. 420,000 tested, 12% active. AID 686979; further: potency means the concentration at half of the fitted maximal effect; nearly all actives have a fitted effect of over 55% in size
#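 Chicken DT40 Tdp1-/- cells complemented with human TDP1, 400 cells/well, exposed to compounds plus 20 nM camptothecin for at least 48 h at 37 C; viability read as ATP content by CellTiter-Glo luminescence.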
# TDP1 cell noCPT – qHTS for Inhibitors of human tyrosyl-DNA phosphodiesterase 1 (TDP1): qHTS in cells in absence of CPT; DT40 Tdp1-/- hTDP1 cells, no CPT, ATP luminescence, 48 h; Potency, µM (doses to about 46.2 µM), inactives show top-dose activity change, negative = growth inhibition, hits mostly inhibitors; 420,000 tested, 15% active; AID 686978, 2013; further: potency means the concentration at half of the fitted maximal effect; nearly all actives have a fitted effect of over 55% in size
#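 DT40 Tdp1-/-;hTDP1 cells, no CPT (DMSO vehicle only), 400 cells/well; compounds pin-transferred; ≥48 hr, 37 °C; CellTiter-Glo 30 min RT dark, luminescence read.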
# CtBP-E1A blk – blocks the CtBP interaction with E1A | AlphaScreen GST-E1A/His-CtBP binding, 1536-well; stronger effect = lower value | activity change, % (concentration not given with the values) | 340,000 tested, 0.49% active | AID 651724; in the data active means activity change below about -65%; inconclusive means mostly about -30% to -63%
#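 GST-E1A and His-tagged CtBP (125 nM each as 5X stock) were preincubated with pin-transferred compound for 2 h at 37 °C in the dark, then glutathione donor and nickel acceptor beads were added for 1 h before AlphaScreen reading.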
# An asterisk follows results filed as active; u = inconclusive; x = not tested or not shown; [ ] = remark or other dose. Compounds with a hit are over-represented: about 18% of the library has one in this group of screens. Unless noted, the call rests on the fitted dose curve; in most records, active means well fitted curve in the direction sought with a large enough effect; inconclusive means small, poorly fitted or top-dose-only effect, or another doubt; inactive means no such curve, though single readings can be large; an effect the other way counts as inactive or inconclusive. On the % scale 0 is the no-effect control and ±100 the full control effect.
SMILES,IL1B secr inh,Six1-Eya2 blk,TDP1 inh,TDP1 cell CPT,TDP1 cell noCPT,CtBP-E1A blk
COc1ccc(N(CC(=O)Nc2cccc(N(C)S(C)(=O)=O)c2)S(=O)(=O)c2ccc(F)cc2)cc1,-18,9,3%,16µM*,u,0
O=C(OCc1cn(Cc2ccccc2)nn1)c1ccccc1,23,15,-1%,-3%,-3%,x
COc1cc(OC)c(NS(=O)(=O)c2cc(C(=O)OCC(=O)NCC3CCCO3)ccc2OC)cc1Cl (configuration not stated),56,-11,1%,1%,-1%,18
N#Cc1cc2c(nc1SCc1ccncc1)CCC2,u,2,5%,18µM*,u,-4
Cc1ccccc1OCC(=O)Nc1ccc(S(=O)(=O)Nc2ccccn2)cc1,0,0,3%,-26%,-24%,-11
N#CCS(=O)(=O)c1ccccc1,12,4,x,15%,-3%,0
O=C(Nc1nc2ccccc2[nH]1)c1cccc(F)c1,24,-8,0%,u,16µM*,-3
CC(C)c1cnc2c(c1SCC(=O)c1ccc(Cl)cc1)c(=O)n(C)c(=O)n2C,x,x,3%,18µM*,23µM*,x
Cc1cccc(N2CCN(C(=S)NCc3ccco3)CC2)c1C,-28,-19,7%,-40%,u,-21
Cc1cc(C)cc(OCC(=O)OC(C)C(=O)Nc2c(C)n(C)n(-c3ccccc3)c2=O)c1 (configuration not stated),6,-2,-4%[0.505 µM],-2%,-3%,7
c1ccc(COc2ccc(-c3cc4nc(NCCCn5ccnc5)ccn4n3)cc2)cc1,-15,-26,x,23µM*,16µM*,-14
C/C(=N\NC(=S)NCc1ccccc1)c1ccc2ccccc2c1,16,u,10%,6.5µM*,7.3µM*,4
CCOc1ccc(S(=O)(=O)Nc2cccc(N(C)S(C)(=O)=O)c2)cc1,0,-3,7%,23µM*,12µM*,4
Cc1cccc(C)c1NC(=S)N/N=C/c1ccc(C(=O)O)cc1,14,3,4%,11%,-11%,4
O=C1C=C(Nc2ccc(Cl)cc2)CC(c2ccccc2)C1 (configuration not stated),8,1,5%,21µM*,12µM*,0
CCOC(=O)c1ccc(CN2C(=O)c3ccccc3S2(=O)=O)cc1,35,6,x,-4%,-5%,14
COc1ccccc1N1CCN(C(=O)C(Sc2ccccc2)c2ccccc2)CC1 (configuration not stated),u,-8,0%,18µM*,u,-4
CC(C)(C)c1ccc(C(=O)NCCCN2CCN(CCCNC(=O)c3ccc(C(C)(C)C)cc3)CC2)cc1,-81*,0,-1%,9.2µM*,9.2µM*,-23
C=CCn1c(SC)nnc1-c1cccc([N+](=O)[O-])c1,-5,3,0%,4%,-114%,3
O=C(COC(=O)c1ccccc1)Nc1cccc(S(=O)(=O)NC2=NCCCCC2)c1,-13,-7,-1%,-23%,-22%,8
CCCc1nnc(NC(=O)c2c(O)c3cccc4c3n(c2=O)CCC4)s1,x,x,-2%,3.5µM*,0.79µM*,x
COc1ccc(CNc2ncc(-c3ccccc3)n2C)c2ccccc12,2,-20,x,u,u,-7
CCN1c2ccccc2NC2N=C(OC)C(c3ccccc3)C21 (configuration not stated),43,-12,-5%,12µM*,13µM*,-17
Cc1cc2c(c(-c3cnccn3)c1)OC(CNC(=O)c1ccc(-n3nc(C)cc3C)cc1)C2 (configuration not stated),x,x,x,12%[9.04 µM],-16%,x
Cc1cccc(C)c1-n1ncc(C(=O)NC2CCCC2)c1C1CCN(C(=O)OC(C)(C)C)CC1,x,x,0%,u,u,x
C=CCN1C(=O)C(Cc2ccccc2Cl)SC1=Nc1ccc(C(=O)O)cc1 (configuration not stated),-7,3,x,3%,25%,-1
